IMPase Li cell – membrane-permeable IMPase blocker, potentiated with lithium; CHO-M1 cells, IP1 TR-FRET (IP-One), carbachol + lithium; Potency, µM (highest dose often 59.4 µM), most hits filed as inhibitors; actives 0.35% (n = 210,000); active = well fitted curve in the direction sought with a large enough effect; inconclusive = small, poorly fitted or top-dose-only effect, or another doubt; inactive = no such curve, though single readings can be large; an effect the other way counts as inactive or inconclusive;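 note: IP1 builds up when IMPase is blocked and the TR-FRET signal falls; nearly all actives have a fitted effect of over 50% in size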
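Concentration–response in CHO-M1 cells, lithium-potentiated; 30 min at 37C. IP1 detected by competitive TR-FRET after 10 min lysis at RT. Hill-fitted AC50.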
ALDH1A1 inh – ALDH1A1 (human) enzyme inhibition. P00352. Purified ALDH1A1, NADH fluorescence, propionaldehyde substrate. Potency, µM (top dose mostly 75.3 µM), actives largely listed as inhibitors. actives 7.3% (n = 220,000). AID 1030
Target sequence (P00352 whole entry, looked up): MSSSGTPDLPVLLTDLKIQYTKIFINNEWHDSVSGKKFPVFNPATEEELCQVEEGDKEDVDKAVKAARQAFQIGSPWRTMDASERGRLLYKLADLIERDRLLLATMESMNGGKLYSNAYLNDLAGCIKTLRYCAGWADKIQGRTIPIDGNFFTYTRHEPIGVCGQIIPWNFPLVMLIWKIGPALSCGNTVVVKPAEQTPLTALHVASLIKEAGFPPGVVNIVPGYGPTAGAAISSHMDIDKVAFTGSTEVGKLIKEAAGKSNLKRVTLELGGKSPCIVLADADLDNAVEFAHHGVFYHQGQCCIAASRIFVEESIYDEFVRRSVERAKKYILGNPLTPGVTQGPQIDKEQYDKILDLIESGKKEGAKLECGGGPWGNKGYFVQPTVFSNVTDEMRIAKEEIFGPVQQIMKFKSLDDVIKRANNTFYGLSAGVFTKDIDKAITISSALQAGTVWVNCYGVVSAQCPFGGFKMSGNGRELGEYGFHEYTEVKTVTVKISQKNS
IMPase inh – cell-permeable inhibitors of inositol monophosphatase (IMPase); P97697; CHO-M1 cells, IP1 accumulation, HTRF TR-FRET ratio; inhibition (IP1 accumulation), % at 46.1 µM; 120,000 tested, under 10 active; AID 901; active = well fitted curve in the direction sought with a large enough effect in the signal ratio, not every such curve was filed as active; inconclusive = small, poorly fitted or top-dose-only effect, or a change in a side signal; inactive = no such curve, though single readings can be large or run the other way; the % refers to the signal ratio;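 note: cells stimulated with carbachol in lithium chloride buffer; higher means more IMPase inhibition seen as more IP1 and lower FRET ratio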
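Seeded CHO-M1 cells were dosed with compound at up to 46 uM, stimulated with carbachol for 30 min, then lysed in IP-One detection reagents. Higher IP1 lowers the TR-FRET signal.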
ALOX12 inhib – inhibitors of human 12-lipoxygenase (ALOX12); P18054; purified 12-hLO, xylenol orange hydroperoxide absorbance; Potency, µM (highest dose often 57.1 µM), usual class: inhibitors; actives 0.12% (n = 150,000); AID 1452; active = well fitted curve in the direction sought with a large enough effect; inconclusive = small, poorly fitted or top-dose-only effect, or another doubt; inactive = no such curve, though single readings can be large; an effect the other way counts as inactive or inconclusive; note: nearly all actives have a fitted effect of over 55% in size
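Purified human 12hLO (150 nM), preincubated 15 min with compound, then 40 uM arachidonic acid for 30 min, room temperature, Hepes pH 7.0 with 0.01% Triton X-100. Hydroperoxide detected by ferrous iron/xylenol orange; 573/405 nm absorbance ratio gives reaction progress.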
PNC inhibitor – perinucleolar compartment assembly inhibition. activity change (PNC), negative = inhibition, % at 10 µM. PC3M PTB-GFP, PNC prevalence imaging, 16 h; stronger effect = lower value. actives 3.1% (n = 140,000);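 active = readout at or below -70, meaning at least 70% loss of cells showing the perinucleolar compartment, a nuclear body marking cancer cells; inconclusive = readout between -30 and a set limit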
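Compounds are pinned in duplicate onto adhered PC3M cells stably expressing GFP-tagged PTB and incubated 16 h at 37 C. Cells are then fixed, nuclei stained with Hoechst, and PNC-positive cells counted.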
HPGD block – blocks human HPGD enzyme activity. actives 4.3% (n = 150,000). purified HPGD, NADH fluorescence kinetic, PGE2 substrate. Potency, µM, hits mostly inhibitors. P15428
Target sequence (P15428 whole entry, looked up): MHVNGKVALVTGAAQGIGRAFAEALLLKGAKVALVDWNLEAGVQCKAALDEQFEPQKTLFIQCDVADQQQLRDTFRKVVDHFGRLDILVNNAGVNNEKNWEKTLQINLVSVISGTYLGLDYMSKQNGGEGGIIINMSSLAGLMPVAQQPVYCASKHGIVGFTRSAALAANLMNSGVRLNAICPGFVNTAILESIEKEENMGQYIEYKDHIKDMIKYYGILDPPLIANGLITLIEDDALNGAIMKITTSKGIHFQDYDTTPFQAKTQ
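NADH formation kinetics: reaction with 30 uM PGE2 and 1 mM NAD+ (final), 20 nM enzyme, Tris-HCl pH 8 with Tween 20, after 15 min compound preincubation at room temperature. Fluorescence change, last versus first of five reads.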
Of the large screens only hits and unclear results are named; the others gave an inactive call. Only some compounds are listed: those with a hit (about 11% of all), similar ones and a draw of the others. Unless noted, calls come from the whole dose curve; as a rule, active = well fitted inhibition curve with a large enough effect (not every such curve was filed as active); inconclusive = small, poorly fitted or top-dose-only effect, or another doubt; inactive = no such curve, though single readings can be large or run the other way.

CC1(N)CCC(C(C)(C)N)CC1 (centres undefined)	ALDH1A1 inh inconclusive (no result: IMPase inh, PNC inhibitor)
O=C(NCc1n[nH]c(=S)n1-c1ccc(F)cc1)c1ccc(S(=O)(=O)N2CCOCC2)cc1	ALDH1A1 inh inconclusive (no result: IMPase inh, ALOX12 inhib, PNC inhibitor, HPGD block)
CN(C)c1ccc(C(=O)Nc2cc(C(F)(F)F)ccc2-n2cncn2)cc1	ALDH1A1 inh inconclusive, PNC inhibitor -92.4
Cc1cccc(N2C(=O)CC(Sc3nc(C)c4c(n3)CCCC4)C2=O)c1 (centres undefined)	none
CC(=O)OC1CCC2(C)C(=CCC3C2CCC2(C)C3C[C@@H]3O[C@]32C(C)=O)C1 (some centres undefined)	none (no result: PNC inhibitor)
O=C(Nc1nccs1)c1ccccc1[N+](=O)[O-]	none
Cc1ccc(NC(=O)CN(C)CC(=O)Nc2ccccc2-c2ccccc2)cc1	ALDH1A1 inh 14µM (no result: IMPase inh, ALOX12 inhib, PNC inhibitor, HPGD block)
Cc1cc(C)cc(N2C(=O)CC(Sc3ncn[nH]3)C2=O)c1 (centres undefined)	ALDH1A1 inh 2µM (no result: IMPase inh, ALOX12 inhib, PNC inhibitor, HPGD block)
Cn1c(-c2c(N)n(C3CCCC3)c3nc4ccccc4nc23)nc2ccccc21	PNC inhibitor -94
Cn1cccc1C(=O)N1CCC2(CCCN(c3ccccc3)C2)CC1	ALDH1A1 inh inconclusive (no result: IMPase inh, PNC inhibitor)
COc1cc(C=O)ccc1OCCOCCOc1ccc(Cl)cc1	ALDH1A1 inh 3.5µM
Cn1c(-c2c(N)n(CCCc3ccccc3)c3nc4ccccc4nc23)nc2ccccc21	IMPase Li cell 10µM, ALDH1A1 inh inconclusive, IMPase inh inconclusive, HPGD block inconclusive
COc1cc(/C=C2\C(=O)ON=C2c2ccccc2)cc(Cl)c1O	ALDH1A1 inh inconclusive (no result: IMPase inh, ALOX12 inhib, PNC inhibitor, HPGD block)
Nc1nc(-c2ccccc2)c(N=Nc2cccnc2)s1	ALDH1A1 inh 20µM (no result: IMPase inh, ALOX12 inhib, PNC inhibitor, HPGD block)
Cc1cc(C)c2cc(C(c3nnnn3C3CCCC3)N3CCOCC3)c(=O)[nH]c2c1 (centres undefined)	ALDH1A1 inh 14µM, HPGD block inconclusive
O=C(O)[C@H]1CCCC[C@@H]1C(=O)Nc1nc2ccccc2[nH]1	none (no result: IMPase inh, PNC inhibitor)
O=C(CN(Cc1ccco1)C(=O)CNS(=O)(=O)c1ccc(Cl)cc1)NC1CCCCC1	none
O=C(NC1CCCCC1)C(c1ccncc1)N(Cc1ccccc1)C(=O)c1ccc(-c2ccccc2)[nH]1 (centres undefined)	ALDH1A1 inh 22.4µM
CCOc1ccc(OCCSc2nnnn2-c2ccccc2)cc1	ALDH1A1 inh 14µM
COc1ccc(NC(=O)CC2C(=O)N(C)C(=S)N2Cc2cccs2)cc1 (centres undefined)	none (no result: IMPase inh)
O=C(CCN1CCCCC1)Nc1ccc2c(c1)C(=O)c1ccc(NC(=O)CCN3CCCCC3)cc1C2=O	ALDH1A1 inh inconclusive (no result: IMPase inh, PNC inhibitor)
O=C(c1sccc1-n1cccc1)N1CCCC1	ALDH1A1 inh inconclusive, PNC inhibitor -83.4
COc1cc2nc(=S)n3[nH]c(COc4ccccc4C)nc3c2cc1OC	ALDH1A1 inh inconclusive, PNC inhibitor inconclusive (no result: IMPase inh)
Cc1ccn2c(/C=N/OCc3ccc(F)cc3)c(-c3ccc(Cl)cc3)nc2c1	ALDH1A1 inh 22.4µM, IMPase inh inconclusive (no result: IMPase Li cell, HPGD block)
N[C@@H](Cc1cc(I)c(Oc2ccc(O)cc2)c(I)c1)C(=O)O	none (no result: IMPase inh, ALOX12 inhib, PNC inhibitor, HPGD block)
CCOC(=O)c1c(N2C(=O)CC(Sc3ccccc3C(=O)O)C2=O)sc2c1CCCC2 (centres undefined)	ALDH1A1 inh 4.5µM (no result: IMPase inh, ALOX12 inhib, PNC inhibitor, HPGD block)
N#CC1=C(N)SC(N)=C(C#N)C1Cc1ccccc1	ALDH1A1 inh 8.9µM, HPGD block 11µM
O=S(=O)(Nc1ccc2c(c1)OCCO2)c1cccc2nsnc12	ALDH1A1 inh 25µM
COc1ccnc(CS(=O)c2nc3ccc(OC(F)F)cc3[nH]2)c1OC (centres undefined)	ALDH1A1 inh inconclusive, HPGD block inconclusive (no result: IMPase inh, PNC inhibitor)
CCOC(=O)c1sc2nc3c(SCCC#N)cc(C(=O)c4cc(F)ccc4O)cn3c(=O)c2c1C	none (no result: IMPase inh)
CCc1cc(=O)oc2cc3occ(-c4ccc(OC)c(F)c4)c3cc12	PNC inhibitor -93, HPGD block inconclusive
O=C(NC1=NCCS1)c1sc2cc(F)ccc2c1Cl	none
CCCCCOC(=O)CSc1ncnc2sc3c(c12)CCC(C)C3 (centres undefined)	none (no result: IMPase Li cell, ALDH1A1 inh, ALOX12 inhib, PNC inhibitor, HPGD block)
CC1CCC2C(=O)N3C(CCC(C)[C@@H]3c3ccc(Br)cc3)C(=O)N2C1c1ccc(Br)cc1 (some centres undefined)	none (no result: IMPase Li cell, IMPase inh, ALOX12 inhib, PNC inhibitor, HPGD block)
Cc1ccc(C2CC(=O)c3cnn(-c4nc(C)cc(C)n4)c3C2)cc1 (centres undefined)	none (no result: IMPase inh)
COc1cc(C)ccc1OCCCOc1c(Cl)cccc1Cl	HPGD block 11µM (no result: IMPase inh)
CC12CCC3c4ccc(OCc5ccccc5)cc4CCC3C1CC(O)C2O (centres undefined)	none (no result: IMPase inh, PNC inhibitor)
O=C(c1ccco1)N1CCN(c2ncnc3scc(-c4cccs4)c23)CC1	none
C#CCCCO/N=C1/C[C@@H](O)[C@@H](O)[C@@H]2[C@@H]3C(=O)N(C[C@@H]4CCCO4)C(=O)[C@H]3CC[C@@H]12	none (no result: IMPase Li cell, IMPase inh, ALOX12 inhib, PNC inhibitor, HPGD block)
COc1ccc(S(=O)(=O)N(C(=O)c2ccco2)c2cc3sc(=O)oc3c3ccccc23)cc1	ALDH1A1 inh 25µM, ALOX12 inhib inconclusive, PNC inhibitor inconclusive, HPGD block inconclusive (no result: IMPase inh)
CCc1nnc(NC(=O)CSc2ccc(-c3ccc(F)cc3)nn2)s1	none (no result: IMPase inh, ALOX12 inhib, PNC inhibitor, HPGD block)
NNC(=O)c1ccc(COc2ccccc2)cc1	ALDH1A1 inh 2.24µM
O=C(C[n+]1ccc(C(=O)N/N=C/c2ccc(O)cc2)cc1)c1ccccc1	ALDH1A1 inh 1.58µM
COc1ccc(CN(C(=O)c2ccc(-c3ccccc3)[nH]2)C(C(=O)NCC2CCCO2)c2ccc(C)o2)cc1 (centres undefined)	ALDH1A1 inh 10µM, HPGD block inconclusive
Cc1cc(C)cc(NS(=O)(=O)c2ccc3[nH]cc(C(=O)N4CCc5ccccc54)c(=O)c3c2)c1	ALDH1A1 inh 10µM (no result: IMPase inh)
O[C@@H](c1cc([C@@]23C[C@H]4CC[C@@H]2C[C@H](C4)C3)nc2c(Cl)cc(Cl)cc12)C1CCCCN1 (some centres undefined)	none (no result: IMPase inh, ALOX12 inhib, PNC inhibitor)
CO/N=C(\C(=O)N[C@@H]1C(=O)N2C(C(=O)[O-])=C(C[N+]3(C)CCCC3)CS[C@@H]12)c1csc(N)n1	none (no result: PNC inhibitor)
O=C(c1ccccc1)N1CCN(c2ncnc3c(-c4ccccc4)nsc23)CC1	ALDH1A1 inh inconclusive (no result: IMPase inh, ALOX12 inhib, PNC inhibitor, HPGD block)
CCCNC(=O)OC[C@@H]1O[C@H](CCO/N=C2\c3cc(OC)ccc3O[C@H](c3cccc(OC)c3)[C@H]2O)C=C[C@@H]1Oc1ccc(OC)cc1	none (no result: IMPase Li cell, IMPase inh, ALOX12 inhib, PNC inhibitor, HPGD block)
Cc1ccc(Nc2cc(C)c(C#N)c3nc4ccccc4n23)c(C)c1	none (no result: IMPase Li cell, ALDH1A1 inh, ALOX12 inhib, PNC inhibitor, HPGD block)
O=S(=O)(Nc1nc(CN2CCOCC2)nc2sc3c(c12)CCCC3)c1cc(F)ccc1F	ALDH1A1 inh 14.1µM
Cc1nn(C)c(C(=O)NNC(=S)NCc2ccco2)c1Cl	HPGD block 35.5µM
CCN(CC)S(=O)(=O)c1ccc(C(=O)NCc2n[nH]c(=S)n2-c2ccc(Cl)c(Cl)c2)cc1	ALDH1A1 inh 1.4µM (no result: IMPase inh, ALOX12 inhib, PNC inhibitor, HPGD block)
O=C(NC1CCCc2ccccc21)C1CCN(C(=O)c2sccc2-n2cccc2)CC1 (centres undefined)	ALDH1A1 inh 1µM
NC1=NC(S)C2N=CN=C2N1 (centres undefined)	ALDH1A1 inh inconclusive, HPGD block inconclusive (no result: IMPase inh, PNC inhibitor)
CCOC(=O)c1ccccc1NC(=O)Nc1cc2c(cc1N1CCCCC1)n(C)c(=O)n2C	none (no result: IMPase Li cell, ALDH1A1 inh, ALOX12 inhib, PNC inhibitor, HPGD block)

Bioassay records from PubChem.
